{"source": "PubChem BioAssay AID434970", "about": "(Sanford-Burnham Center for Chemical Genomics, 2010)", "note": "In all, about 11,000 compounds went through this assay and about 310 (2.8%) were called active. This is one part of a sample in which actives are shown more often than they occur. Rule as the data show it: active = activity change below about -85%; inactive = the rest."}
{"tested_on": "intestinal alkaline phosphatase [Mus musculus]", "test": "mouse intestinal phosphatase enzyme activation – biochemical, luminescence, single concentration, confirmation (AID 434970)", "conditions": "purified mouse IAP, CDP-Star luminescence, 30 min, at 10 µM; activation factor: measured here: IAP activation factor, stronger effect = higher value; activity change, negative = activation: stronger effect = lower value"}
{"smiles": "COc1ccc(C2CC(c3ccccc3)n3nnnc3N2)cc1", "note": "(centres undefined)", "activation factor": 1.15, "activity change, negative = activation": "-14.9% (inactive)"}
{"smiles": "O=C(Nc1ccccc1)Nc1ccc(Cl)c(S(=O)(=O)N2CCOCC2)c1", "activation factor": 1.53, "activity change, negative = activation": "-53.4% (inactive)"}
{"smiles": "CCn1c(CSc2nc3ccccc3[nH]2)nc2cc(C(=O)O)ccc21", "activation factor": 0.865, "activity change, negative = activation": "13.6% (inactive)"}
{"smiles": "NC(=O)c1c(NC(=O)CSc2nnc(-c3ccco3)n2-c2ccccc2)sc2c1CCC2", "activation factor": 0.759, "activity change, negative = activation": "24.1% (inactive)"}
{"smiles": "COc1ccc(NC(=O)Nc2ccc3c(c2)C(=O)N([C@H](C)CO)C[C@H](C)[C@@H](CN(C)S(=O)(=O)c2ccc(OC)cc2)O3)cc1", "activation factor": 1.77, "activity change, negative = activation": "-77.3% (inactive)"}
{"smiles": "COc1ccc(-c2cc(C(=O)Nc3cc(C)nn3-c3ccccc3)no2)cc1", "activation factor": 0.921, "activity change, negative = activation": "7.9% (inactive)"}
{"smiles": "C[C@H](CO)N1C[C@H](C)[C@@H](CN(C)S(=O)(=O)c2ccccc2)Oc2ccc(NC(=O)Nc3ccccc3)cc2C1=O", "activation factor": 2.62, "activity change, negative = activation": "-162% (active)"}
{"smiles": "CCc1ccccc1NC1=NCC(=O)N1Cc1ccccc1", "activation factor": 1, "activity change, negative = activation": "-0.1% (inactive)"}
{"smiles": "Cn1nc(C(=O)Nc2cccc(C(F)(F)F)c2)ccc1=O", "activation factor": 1.13, "activity change, negative = activation": "-12.9% (inactive)"}
{"smiles": "O=C(NCCCCc1ccccc1)Nc1cccc(F)c1", "activation factor": 2.29, "activity change, negative = activation": "-129% (active)"}
{"smiles": "O=C(Nc1ccccc1)Nc1ccc(Br)c(Cl)c1", "activation factor": 1.82, "activity change, negative = activation": "-82.4% (inactive)"}
{"smiles": "Cc1cc(N2CCN(C)CC2)nc2ccc(NC(=O)c3ccc4c(c3)OCO4)cc12", "activation factor": 1.03, "activity change, negative = activation": "-2.9% (inactive)"}
{"smiles": "Cc1ccc(NC(=O)C2CCCNC2=O)nc1", "note": "(centres undefined)", "activation factor": 0.929, "activity change, negative = activation": "7.05% (inactive)"}
{"smiles": "CSCC[C@H](NC(=O)C1CCN(S(=O)(=O)c2ccc(C)cc2C)CC1)c1nc2ccccc2[nH]1", "activation factor": 2.02, "activity change, negative = activation": "-102% (active)"}
{"smiles": "COC(=O)c1sccc1NC(=O)c1cc(OC)cc(OC)c1", "activation factor": 0.928, "activity change, negative = activation": "7.2% (inactive)"}
{"smiles": "O=C(NCC1CCN(c2ccc(S(=O)(=O)N3CCOCC3)cc2)CC1)Nc1ccccc1", "activation factor": 1.77, "activity change, negative = activation": "-77.3% (inactive)"}
{"smiles": "S=C(NCC1COc2ccccc2O1)Nc1ccc(Br)cc1", "note": "(centres undefined)", "activation factor": 1.68, "activity change, negative = activation": "-68.1% (inactive)"}
{"smiles": "C#CCOCCOCCOCCNc1nc(N2CCN(C(=O)CCCCCCCCCCNC(=O)[C@H]([C@@H](C)CC)n3cc(CCCCCN)nn3)CC2)nc(N2CCN(C(=O)CCCCCCCCCCNC(=O)[C@@H]([C@H](C)O)n3cc(C)nn3)CC2)n1", "activation factor": 4.1, "activity change, negative = activation": "-310% (active)"}
{"smiles": "O=C(Nc1nccs1)C1CC2CCC1C2", "note": "(centres undefined)", "activation factor": 1.01, "activity change, negative = activation": "-0.6% (inactive)"}
{"smiles": "CCN1CCN(C(=O)CN(c2ccccc2C)S(C)(=O)=O)CC1", "activation factor": 1.04, "activity change, negative = activation": "-3.5% (inactive)"}
{"smiles": "Cc1cccc(NC(=O)NCC2CCN(c3ccc(S(=O)(=O)N4CCOCC4)cc3)CC2)c1", "activation factor": 2.56, "activity change, negative = activation": "-156% (active)"}
{"smiles": "COc1ccc(Cl)cc1C(=O)NCc1cnn(C)c1C", "activation factor": 0.932, "activity change, negative = activation": "6.75% (inactive)"}
{"smiles": "COCCCNC(=O)CCSc1ccc(Cl)cc1", "activation factor": 0.897, "activity change, negative = activation": "10.3% (inactive)"}
{"smiles": "CCOC(=O)CN(C(=O)CN1CCC(n2nnc3cc(C)ccc32)CC1)c1ccccc1", "activation factor": 0.982, "activity change, negative = activation": "1.8% (inactive)"}
{"smiles": "COc1cccc(NC(=O)CN(c2cccc(C(F)(F)F)c2)S(C)(=O)=O)c1", "activation factor": 1.12, "activity change, negative = activation": "-12.2% (inactive)"}
{"smiles": "O=C(COc1c(F)c(F)cc(F)c1F)NC(=O)NC1CCCC1", "activation factor": 1.08, "activity change, negative = activation": "-7.8% (inactive)"}
{"smiles": "CC1(C)Cc2c(sc3c2C2=NCCN2C=N3)CO1", "activation factor": 0.94, "activity change, negative = activation": "5.95% (inactive)"}
{"smiles": "C1CN(c2nc3nonc3n3nnnc23)CCO1", "activation factor": 0.972, "activity change, negative = activation": "2.75% (inactive)"}
{"smiles": "Cc1cc(C)n2cc(CSc3nnnn3-c3ccccc3)nc2n1", "activation factor": 0.946, "activity change, negative = activation": "5.45% (inactive)"}
{"smiles": "COc1ccc(CN2CC[C@H]3C=CC[C@@H](C(=O)Nc4ccc(Cl)c(C(F)(F)F)c4)[C@H]3C2=O)cc1OC", "activation factor": 2.85, "activity change, negative = activation": "-185% (active)"}
{"smiles": "C=CCc1cc(Cl)ccc1OC(=O)Nc1cccc(Cl)c1", "activation factor": 2.05, "activity change, negative = activation": "-105% (active)"}
{"smiles": "COc1ccc(C2=NOC(Cn3nc(-c4ccccc4)cc3C(=O)NCc3cccc(Br)c3)C2)cc1", "note": "(centres undefined)", "activation factor": 2.12, "activity change, negative = activation": "-112% (active)"}
